Results from PubChem BioAssay (NCATS).
Where “and” joins values, the source holds several entries; their conditions need not be identical. Equal entries are not always repeated. Results filed as inconclusive are left out. More than one record can exist for a structure, and the calls need not agree. Calls of active or inactive are those of the source. Calls follow the shape of the dose curve; as a rule, active = well fitted cell-killing curve with a large enough effect; inconclusive = small, poorly fitted or top-dose-only effect, or effect the other way; inactive = no such curve, though single readings can be large or run the other way.

Experiment: Viability qHTS for spleen associated tyrosine kinase inhibitor (SYKi) drug resistant MV4-11 cells (AID 1963824); also: nearly all actives have a fitted effect of over 35% in size
Conditions: SYKi-resistant MV4-11 viability, CellTiter-Glo, 72 h; series mostly up to 45 µM; viability, % of control: at the top concentration
Summary of the method: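 SYK inhibitor-resistant MV4-11 AML cells, 500 per well, added to predispensed compounds and incubated 72 hr at 37 C, 5% CO2. Viability measured by CellTiter-Glo luminescence after 10 min at room temperature.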
Potency is read from the fitted curve at half-maximal effect.

Compound | Potency | viability, % of control
Cc1noc(C)c1-c1ccc(-c2cc(C(N)=O)c(NC(N)=O)s2)c(O[C@H]2CCNC2)c1 | 3260 nM (active) | 
O=C(O)C1=CO[C@@H](O[C@@H]2O[C@H](CO)[C@@H](O)[C@H](O)[C@H]2O)[C@@H]2C(CO)=CC[C@H]12 | 12.8 µM (active) and inactive | 
CC(=O)Nc1ccc(OCCOCCOc2ccc(NC(C)=O)cc2)cc1 |  | 43.7% (inactive)
CN1CCN(C2CCC(n3cc(-c4ccc(Oc5ccccc5)cc4)c4c(N)ncnc43)CC2)CC1 (stereo not given) | 58 nM (active) and 74.2 nM (active) | 
COc1ccc(Cl)cc1C(=O)NCCc1ccc(S(=O)(=O)NC(=O)NC2CCCCC2)cc1 |  | 83.3% (inactive)
COc1cc(C(=O)O)ccc1NC(=O)[C@@H]1N[C@@H](CC(C)(C)C)[C@](C#N)(c2ccc(Cl)cc2F)[C@H]1c1cccc(Cl)c1F | 5250 nM (active) | 
COc1ccc2cc(OCC3(C(=O)O)CN(C(=O)c4ccc(F)cc4)C3)ccc2c1 |  | 75.8% (inactive)
CCC(=C/[C@H](C)C/C=C/C(C)=C/[C@@H](C)C(=O)[C@@H](C)[C@H](O)[C@@H](C)C/C(C)=C/C(=O)O)/C=C/[C@@H]1OC(=O)C=C[C@@H]1C | 2.1 nM (active) | 
COc1cccc2c1C(=O)c1c(O)c3c(c(O)c1C2=O)C[C@@](O)(/C(CO)=N/NC(=O)CCCCCN1C(=O)C=CC1=O)C[C@@H]3O[C@H]1C[C@H](N)[C@H](O)[C@H](C)O1 | 186 nM (active) | 
CN(C)/N=N/c1nc[nH]c1C(N)=O |  | 90.1% (inactive)
C[C@@H]1O[C@@H](OC[C@H]2O[C@@H](Oc3c(-c4ccc(O)c(O)c4)oc4cc(O)cc(O)c4c3=O)[C@H](O)[C@@H](O)[C@@H]2O)[C@H](O)[C@H](O)[C@H]1O |  | 80.6% (inactive)
C[C@]12CCC3[C@@H](CC[C@H]4NC(=O)C=C[C@]34C)[C@@H]1CC[C@@H]2C(=O)Nc1cc(C(F)(F)F)ccc1C(F)(F)F (stereo not given in full) | 9340 nM (active) | 
C#CC(C)(CC)OC(=O)c1ccccc1C(=O)O (stereo not given) |  | 88.9% (inactive)
C=C1C(=O)O[C@H]2C[C@H](C)C(/C=C/C(C)=O)=CC[C@H]12 | 934 nM (active) | 
CNC[C@H](O)c1cccc(O)c1 |  | 75% (inactive)
CC(C)NCC(O)c1cc(O)cc(O)c1 (stereo not given) |  | 82.4% (inactive)
COc1cc(N2CCN(C)CC2)ccc1Nc1ncc2c(n1)N(C)c1ccccc1C(=O)N2C | 1860 nM (active) | 
O=C1CC2(CCCC2)CC(=O)N1CCNCC1COc2ccccc2O1 (stereo not given) |  | 67.9% (inactive)
COc1ccc(/C=C\c2cc(OC)c(OC)c(OC)c2)cc1O | 4.7 nM (active) | 
CCS(=O)(=O)Nc1ccc(Oc2ccc(F)cc2F)c(-c2cn(C)c(=O)c3[nH]ccc23)c1 | 4.2 nM (active) | 

Compound | Potency | viability, % of control
CC(COc1ccccc1)NN (stereo not given) |  | 84.9% (inactive)
Nc1ncnc(Nc2ccc(OCc3ccccc3)c(Cl)c2)c1/C=N/OCCN1CCOCC1 | 7420 nM (active) | 
CO[C@@]12[C@H](COC(N)=O)C3=C(C(=O)C(C)=C(N)C3=O)N1C[C@@H]1N[C@@H]12 | 74.2 nM (active) | 
O=C1NC(=O)[C@@H](c2c[nH]c3ccccc23)[C@H]1c1cn2c3c(cccc13)CCC2 | 742 nM (active) | 
COCc1c(-c2ccc(NC(=O)Nc3cc(C(F)(F)F)ccc3F)c(F)c2)c2c(N)ncnn2c1CN1CCOCC1 | 16.4 nM (active) | 
O=C(O)Cc1ccccc1Oc1ccc(Cl)cc1Cl |  | 64.1% (inactive)
COc1cc(C(=O)N2CCCCCCC2)cc(OC)c1OC |  | 68.7% (inactive)
CCN1C(=O)CNc2ncc(-c3ccc(-c4ncn[nH]4)nc3C)nc21 | 742 nM (active) | 
N=C(N)c1ccc2nc(-c3cc(CC(=O)N[C@@H](CC(=O)O)C(=O)O)cc(-c4cc(S(N)(=O)=O)ccc4O)c3O)[nH]c2c1 |  | 84.9% (inactive)
COc1cccc2c1C(=O)c1c(O)c3c(c(O)c1C2=O)C[C@@](O)(C(=O)CO)C[C@@H]3O[C@H]1C[C@H](N)[C@H](O)[C@H](C)O1 | 299 nM (active) | 
CCN(CC)CCOC(=O)C1(c2ccccc2)CCCC1 |  | 75.8% (inactive)
CC[C@]1(O)CC2CN(CCc3c([nH]c4ccccc34)[C@@](C(=O)OC)(c3cc4c(cc3OC)N(C)[C@H]3[C@@](O)(C(=O)OC)[C@H](OC(C)=O)[C@]5(CC)C=CCN6CC[C@]43[C@@H]65)C2)C1 (stereo not given in full) | 65.1 nM (active) and 33.2 nM (active) | 
CC(C)N(CCC(=O)c1ccc2ccccc2c1)Cc1ccccc1 | 2.95 µM (active) and 1.84 µM (active) | 
CCC(Cc1c(I)cc(I)c(N)c1I)C(=O)O (stereo not given) |  | 74% (inactive)
COc1cc(C=C2CCC/C(=C\c3ccc(O)c(OC)c3)C2=O)ccc1O | 3350 nM (active) | 
Nc1ncnc2c1ncn2[C@@H]1O[C@H](CO)C[C@H]1O |  | 94.2% (inactive)
N[C@@H]1CN(c2c(F)cc3c(=O)c(C(=O)O)cn([C@@H]4C[C@@H]4F)c3c2Cl)CC12CC2 |  | 73.5% (inactive)
COc1ccc(S(=O)(=O)N(C(C)=O)c2ccccc2/C=C/c2cc[n+]([O-])cc2)cc1 | 833 nM (active) | 
COc1ccc(Cc2cnc(N)nc2N)cc1OC |  | 107% (inactive)
COc1ccc(S(=O)(=O)Nc2cc(-c3csc(C#N)c3)ccc2C)cc1 | 93.4 nM (active) | 
